This is an account of results in PubChem BioAssay.

Active and inactive are the calls of the source. Unless noted, no rule for the calls is given here.

A short description of assay [1]: HepG2 liver cancer cell viability effects, profiling panel, resazurin fluorescence, 24 h, PK04 Diversity Set (AID 1172). Particulars: higher = more signal.
Assay [2] can be described thus: basal S. cerevisiae growth modulation, no modifier, primary screen, OD600, strain BY4716, 24 h, basal condition (AID 1173). As to conditions: OD600, 24 h, higher = more signal, called active from +8 up or from −8 down.
Assay [3] can be described thus: MM1S myeloma cell viability, profiling panel, resazurin fluorescence, basal, 24 h, PK04 Diversity Set (AID 1174).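 Also: MM1S multiple myeloma cell line.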 Particulars: higher = more signal, called active from +8 up or from −8 down.
Assay [4] addresses Dihydroorotate dehydrogenase (quinone), mitochondrial (Plasmodium falciparum (isolate 3D7)) (UniProt Q08210). As to the kind of experiment: PfDHODH enzyme inhibitors, primary screen, biochemical, C-terminal His tag, absorbance 600 nm (AID 1175).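 Also: recombinant parasite enzyme with a five histidine tag at its C terminus.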 As to conditions: DCIP absorbance 600 nm, higher = more signal, called active from +8 up or from −8 down.
Assay [5] is described as follows: P. aeruginosa biofilm formation inhibitors, primary screen, strain PAO1, LB-PBS medium, absorbance 600 nm (AID 1176). As to conditions: P. aeruginosa PAO1 growth/biofilm, A600, 12 h; higher = more signal.
The nature of assay [6]: S. cerevisiae RM11-1a growth modifiers, primary screen, strain RM11-1a, OD600, basal, 24 h (AID 1177).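 Also: cultures grown under basal conditions with no added stressor.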 Particulars: OD600, 24 h, higher = more signal, called active from +8 up or from −8 down.
Assay [7] can be described thus: E. coli acrAB mutant growth effects, primary screen, E. coli filamentation inducers, strain DRC39, OD650, 24 h (AID 1178).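 Also: growth measured as culture turbidity by optical density at 650 nm.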 As to conditions: higher = more signal, called active from +8 up or from −8 down.
A short description of assay [8]: E. coli acrAB mutant growth effects, primary screen, E. coli filamentation inducers, strain DRC39, OD650, 48 h (AID 1179).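 Also: screen aims at cell division blockers that make cells filament.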 Particulars: E. coli DRC39 delta-acrAB growth, higher = more signal, called active from +8 up or from −8 down.
The nature of assay [9]: RPMI8226 myeloma cell viability, profiling panel, resazurin fluorescence, basal, 24 h, PK04 Diversity Set (AID 1180).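 Also: RPMI8826 multiple myeloma cell line at 5000 cells per well.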 Particulars: higher = more signal.
Assay [10] deals with E3 ubiquitin-protein ligase XIAP (Homo sapiens) (UniProt P98170). As to the kind of experiment: XIAP binders, primary screen, biophysical, small-molecule microarray, fluorescence 635 nm (AID 1181).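 Also: score merges 667 nm emission and signal to noise over triplicate slides.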 As to conditions: small-molecule microarray binding, higher = more signal.
Assay [11] has as its system XIP peptide (Xip251-270) binding. As to the kind of experiment: small-molecule binders of XIP peptide, primary screen, biochemical, small-molecule microarray, fluorescence 635/667 nm, 0.1 µg/mL protein (AID 1182). Particulars: fluorescent protein binding, 635 nm, higher = more signal, called active from +8 up or from −8 down.
The next assay deals with XIP peptide (Xip251-270). As to the kind of experiment: small-molecule binders of XIP peptide, primary screen, biochemical, small-molecule microarray, fluorescence 635/667 nm, 0.5 µg/mL protein (AID 1183). Particulars: small-molecule microarray binding, fluorescence 635 nm; higher = more signal.
Assay [12] can be described thus: Plasmodium falciparum growth inhibition, primary screen, strain 3D7, DAPI fluorescence, 100 nL (AID 1184).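 Also: parasites grown inside human red blood cells in medium with human serum.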 Particulars: P. falciparum 3D7 growth, 3 d, higher = more signal.
Assay [13] addresses Homeobox protein Hox-A13 (Mus musculus) (UniProt Q62424). As to the kind of experiment: inhibitors of HoxA13-DNA binding, primary screen, biochemical, fluorescence polarization, labeled oligonucleotide (AID 1185). As to conditions: 15 min, higher = more signal, called active from +8 up or from −8 down.
Assay [14] is described as follows: inhibitors of hydroxyurea-induced Chk1 phosphorylation, primary screen, imaging, HeLa, phospho-Chk1 antibody, percent positive cells (AID 1186). As to conditions: hydroxyurea-induced phospho-Chk1 immunofluorescence imaging, higher = more signal.
Assay [15] is described as follows: inhibitors of hydroxyurea-induced Chk1 phosphorylation, primary screen, imaging, HeLa, phospho-Chk1 nuclear intensity (AID 1187). As to conditions: hydroxyurea-induced phospho-Chk1 immunofluorescence imaging, higher = more signal.

Chain of Homeobox protein Hox-A13 (Mus musculus) (Q62424 whole entry, looked up): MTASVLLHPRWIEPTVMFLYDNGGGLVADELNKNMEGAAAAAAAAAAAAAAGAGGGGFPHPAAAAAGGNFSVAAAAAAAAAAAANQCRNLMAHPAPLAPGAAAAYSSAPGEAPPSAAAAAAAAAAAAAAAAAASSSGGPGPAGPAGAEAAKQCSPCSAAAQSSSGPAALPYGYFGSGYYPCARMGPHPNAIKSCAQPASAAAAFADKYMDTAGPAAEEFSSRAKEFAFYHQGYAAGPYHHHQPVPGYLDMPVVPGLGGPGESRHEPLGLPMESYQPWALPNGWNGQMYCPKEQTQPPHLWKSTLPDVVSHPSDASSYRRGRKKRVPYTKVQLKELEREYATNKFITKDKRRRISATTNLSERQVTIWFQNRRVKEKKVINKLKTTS
Chain of E3 ubiquitin-protein ligase XIAP (Homo sapiens) (P98170 whole entry, looked up): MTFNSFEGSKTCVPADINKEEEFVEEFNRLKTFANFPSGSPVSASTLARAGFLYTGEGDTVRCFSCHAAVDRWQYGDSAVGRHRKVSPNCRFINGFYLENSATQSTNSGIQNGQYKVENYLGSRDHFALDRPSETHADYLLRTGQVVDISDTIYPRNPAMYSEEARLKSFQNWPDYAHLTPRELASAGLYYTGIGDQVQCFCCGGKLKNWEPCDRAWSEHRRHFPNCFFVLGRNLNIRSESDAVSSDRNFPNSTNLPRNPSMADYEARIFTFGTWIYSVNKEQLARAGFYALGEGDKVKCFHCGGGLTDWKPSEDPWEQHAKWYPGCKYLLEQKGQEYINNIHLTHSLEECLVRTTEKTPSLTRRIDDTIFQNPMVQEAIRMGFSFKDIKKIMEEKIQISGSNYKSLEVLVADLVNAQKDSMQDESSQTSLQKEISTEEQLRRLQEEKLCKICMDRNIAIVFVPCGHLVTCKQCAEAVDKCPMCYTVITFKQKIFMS
Chain of Dihydroorotate dehydrogenase (quinone), mitochondrial (Plasmodium falciparum (isolate 3D7)) (Q08210 whole entry, looked up): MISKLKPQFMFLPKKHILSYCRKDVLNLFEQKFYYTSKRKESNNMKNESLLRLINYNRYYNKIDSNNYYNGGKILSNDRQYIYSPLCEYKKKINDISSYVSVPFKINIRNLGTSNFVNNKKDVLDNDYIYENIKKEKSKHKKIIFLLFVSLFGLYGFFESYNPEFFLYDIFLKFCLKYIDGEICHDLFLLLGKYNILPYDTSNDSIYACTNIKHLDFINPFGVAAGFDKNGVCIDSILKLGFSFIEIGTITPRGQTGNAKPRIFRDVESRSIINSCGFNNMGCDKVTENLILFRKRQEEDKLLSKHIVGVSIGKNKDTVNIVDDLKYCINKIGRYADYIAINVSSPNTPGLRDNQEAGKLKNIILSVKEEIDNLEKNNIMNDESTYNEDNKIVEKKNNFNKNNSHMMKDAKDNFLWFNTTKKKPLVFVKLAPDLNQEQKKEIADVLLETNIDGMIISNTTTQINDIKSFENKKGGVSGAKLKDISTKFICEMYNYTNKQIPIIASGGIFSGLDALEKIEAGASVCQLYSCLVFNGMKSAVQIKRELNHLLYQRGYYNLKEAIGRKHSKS

With `COC(=O)[C@@]1(Cc2ccc(OC)cc2)[C@H]2c3cc(C(=O)N(C)C)n(Cc4ccc(C)o4)c3C[C@H]2CN1C(=O)c1ccccc1`, the z-score is -0.239 in assay [1]; 0.256 (inactive) in [2]; -3.45 (inactive) in assay [3]; -0.719 (inactive) in [5]; 1.54 (inactive) in [6]; 0.502 (inactive) in assay [7]. For the same compound, the z-score in assay [8] is -0.0131 (inactive); in assay [9], -4.83; in assay [12], -0.952; in assay [13], -4.5 (inactive); in assay [14] it was 0.046 (inactive); in [15], 0.304 (inactive). The composite z-score is 0.376 (inactive) in assay [4], 0.072 in assay [10], 0.223 (inactive) in assay [11] and 0.0805 in the assay with XIP peptide (Xip251-270).

For `C=C(COC)/C(=C/C[C@H](OC(=O)c1ccncc1)c1ccccc1OCCO)c1cc(C(=O)OC)ccc1OC`, the z-score in [1] is -0.418; in assay [2] it was -0.0515 (inactive); in assay [3] it was -2.16 (inactive); in assay [5], 0.367 (inactive); in [6], -0.567 (inactive); in [7] it was -1.31 (inactive). Moreover, the z-score in assay [8] is -1.21 (inactive); in assay [9] it was -1.58; in assay [12], -2.95; in [13], -4.91 (inactive); in assay [14], 0.127 (inactive); in assay [15], 0.0857 (inactive). Moreover, the composite z-score in [4] was -2.32 (inactive); in assay [10] it was -0.157; in [11], 0.0249 (inactive); with XIP peptide (Xip251-270), 0.12.

Consider `CCCCC=C[C@@H](NC(=O)OCc1ccccc1Cl)c1ccccc1`, for which the z-score in assay [1] was -0.656; in assay [2], 1.33 (inactive); in [3], -1.19 (inactive); in [5] it was 0.84 (inactive); in assay [6] it was 1.48 (inactive); in [7] it was -1.32 (inactive). The z-score is -0.892 (inactive) in [8]; -1.2 in [9]; -1.37 in [12]; 2.14 (inactive) in assay [13]; 0.663 (inactive) in [14]; -0.117 (inactive) in assay [15]. Also, the composite z-score in [4] is 0.0518 (inactive); in assay [10], 0.0137; in [11] it was -0.549 (inactive); with XIP peptide (Xip251-270) it was 0.573.

As for `[N-]=[N+]=Nc1ccccc1C[C@@]1(C(=O)NCCN2CCOCC2)N=C(c2ccc(OCCCO)cc2)O[C@@H]1c1ccccc1N=[N+]=[N-]`, the z-score in assay [1] is -1.02; in assay [2] it was -3.4 (inactive); in [3], -2.12 (inactive); in [5], -0.124 (inactive); in assay [6], 0.26 (inactive); in assay [7], -0.229 (inactive). Also, the z-score was -1.02 (inactive) in [8]; -2.02 in assay [9]; -2.49 in [12]; -5.26 (inactive) in assay [13]; -0.303 (inactive) in [14]; -0.523 (inactive) in assay [15]. Also, the composite z-score is 0.322 (inactive) in [4], 0.17 in [10], 0.361 (inactive) in assay [11] and 0.846 in the assay on XIP peptide (Xip251-270).

Turning to `COC(=O)C/C=C/C[C@]1(O)C(=O)N(C)c2ccccc21`, the z-score in [1] is 0.197; in [2], -1.81 (inactive); in [3], 0.913 (inactive); in assay [5], 0.732 (inactive); in assay [6] it was -2.6 (inactive); in assay [7], 2.38 (inactive). In addition, the z-score in [8] is 0.875 (inactive); in [9], 0.547; in assay [12], -0.306; in [13], -1.32 (inactive); in [14] it was -0.866 (inactive); in assay [15], -0.467 (inactive). Besides, the composite z-score is -0.429 (inactive) in assay [4], -0.0861 in assay [10], 0.0625 (inactive) in assay [11] and 0.804 with XIP peptide (Xip251-270).

As for `COC(=O)[C@@]1(Cc2ccc(F)cc2)[C@H]2c3cc(C(=O)N(C)C)n(Cc4ccc(OC(F)(F)F)cc4)c3C[C@H]2CN1C(=O)c1ccccc1`, the z-score in assay [1] is -0.674; in assay [2] it was 0.825 (inactive); in assay [3], -0.933 (inactive); in assay [5], 0.604 (inactive); in assay [6], 0.245 (inactive); in assay [7], -0.586 (inactive). The z-score in assay [8] was -0.499 (inactive); in assay [9], -0.603; in assay [12], 0.595; in assay [13], -0.102 (inactive); in assay [14], 0.233 (inactive); in assay [15], 0.579 (inactive). Moreover, the composite z-score in [4] was -0.0384 (inactive); in assay [10] it was -0.102; in assay [11], 0.342 (inactive); in the assay on XIP peptide (Xip251-270), -0.133.

On to `COc1ccc([Si](C)(C)[C@H]2[C@H](CC(=O)N(CCO)Cc3ccccc3)O[C@@]3(C(=O)N(C)c4c(Br)cc(C)cc43)[C@@H]2C)cc1`, for which the z-score in [1] was -1.86; in assay [2] it was -2.5 (inactive); in assay [3], -2.84 (inactive); in [5], 1.94 (inactive); in assay [6], 0.257 (inactive); in [7], 1.32 (inactive). Also, the z-score is 0.677 (inactive) in assay [8]; -5.31 in assay [9]; -2.08 in assay [12]; -6.1 (inactive) in [13]; -1.82 (inactive) in assay [14]; -1.22 (inactive) in assay [15]. Also, the composite z-score in assay [4] is -0.474 (inactive); in [10], 0.868; in [11], 0.159 (inactive); in the assay with XIP peptide (Xip251-270), 0.334.

For `CCOC(=O)C[C@H]1[C@H](OC(=O)c2ccc(C(=O)c3ccccc3)cc2)[C@@H](NC(=O)C2CCCCC2)c2cc(OCCCO)ccc2N1C(=O)c1ccc2ccccc2n1`, the z-score in assay [1] is 0.547; in assay [2], -0.108 (inactive); in assay [3], 0.491 (inactive); in assay [5], -0.312 (inactive); in assay [6], 0.86 (inactive); in assay [7], 0.297 (inactive). The z-score in [8] was 0.991 (inactive); in assay [9], 0.0839; in assay [12] it was -1.69; in assay [13] it was -0.814 (inactive); in assay [14], -0.739 (inactive); in [15] it was -0.573 (inactive). For the same compound, the composite z-score was -1.63 (inactive) in [4], -0.0141 in [10], -0.482 (inactive) in assay [11] and 0.368 with XIP peptide (Xip251-270).

With `COCCOC(=O)N1C(=O)[C@@]2(c3cc(C#CC4=CCCCC4)ccc31)[C@H](C(=O)Nc1nc3ccccc3s1)[C@H]1C(=O)O[C@H](c3ccccc3)[C@H](c3ccccc3)N1[C@@H]2c1ccc(O)cc1`, the z-score in [1] is -0.263; in assay [2], -0.344 (inactive); in [3], -0.679 (inactive); in [5], 0.766 (inactive); in assay [6] it was -0.145 (inactive); in [7], -0.469 (inactive). Moreover, the z-score in assay [8] is -0.765 (inactive); in [9] it was -0.527; in assay [12] it was -0.259; in [13] it was -0.148 (inactive); in assay [14] it was -0.0232 (inactive); in assay [15], -0.0288 (inactive). Also, the composite z-score was 0.347 (inactive) in assay [4], -0.138 in assay [10], -0.0082 (inactive) in [11] and 0.751 in the assay with XIP peptide (Xip251-270).
